Screening results deposited in PubChem by Sanford-Burnham Center for Chemical Genomics.
An excerpt weighted towards active compounds, which were near 28% of everything screened.
CYP2C9 act: increases human cytochrome P450 2C9 activity; P11712; recombinant CYP2C9, luciferin-H conversion, luminescence; active compounds read high; factor 1 = untreated enzyme, 0 = blocked; activation factor at 5 µM; 96,000 compounds, 1.4% hits; AID 1024;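 active means activation factor of 2 or more for CYP2C9 at a 5 µM dose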
CYP2C19 activ: activators of human cytochrome P450 2C19. P33261. recombinant CYP2C19, luciferin-H EGE luminescence; active compounds read high; 0 = fully inhibited enzyme, 1 = untreated enzyme. activation factor at 5 µM. 96,000 tested, under 10 active. AID 1025;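 active means activation factor of at least 2 at 5 µM in the primary screen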
Target sequence (P33261 whole entry, looked up): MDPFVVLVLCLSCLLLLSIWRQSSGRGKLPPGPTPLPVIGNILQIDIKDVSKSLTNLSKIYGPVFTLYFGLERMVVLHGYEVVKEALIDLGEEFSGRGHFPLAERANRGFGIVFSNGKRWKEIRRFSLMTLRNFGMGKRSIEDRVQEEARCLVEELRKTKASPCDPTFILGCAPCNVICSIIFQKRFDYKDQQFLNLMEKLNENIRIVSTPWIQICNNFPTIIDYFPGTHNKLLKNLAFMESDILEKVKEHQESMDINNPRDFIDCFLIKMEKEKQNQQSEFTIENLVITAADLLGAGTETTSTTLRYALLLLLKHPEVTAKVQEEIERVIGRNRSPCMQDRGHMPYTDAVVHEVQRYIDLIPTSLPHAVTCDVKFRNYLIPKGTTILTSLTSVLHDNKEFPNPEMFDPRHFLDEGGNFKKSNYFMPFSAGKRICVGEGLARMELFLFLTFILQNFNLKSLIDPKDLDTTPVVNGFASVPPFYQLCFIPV
CYP2C9 inh: human CYP2C9 inhibition | inhibition, % at 5 µM | CYP2C9 Supersomes, luciferin-H conversion, luminescence | P11712 | 96,000 compounds, 20% hits;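 active means blocking of liver enzyme CYP2C9 beyond about 50% at 5 µM, limit read from the data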
PTK2B oligo ant: antagonists of human Pyk2 oligomerization; Q14289; Q293 cells, Pyk2 FERM NanoBiT luminescence; active compounds read low; z-score (the deposit names both 25 µM and 10 µM); 99,000 compounds, 0.83% hits; AID 1347419;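 active means Z-score of -3 or lower, scaled per plate to the spread of control and sample wells; inactive means z-score above -3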;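 further: negative z-score means lost luminescence so less FERM oligomerization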
CYP2C19 inhib: blocks human cytochrome P450 2C19. AID 778. inhibition, % at 5 µM. CYP2C19 Supersomes, luciferin-H EGE luminescence, 30 min. P33261. 96,000 compounds, 21% hits;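 active means CYP2C19 inhibition above a set limit at 5 µM in the primary screen, cut at about 50% in these data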
Of the large screens only hits and unclear results are named; the others gave an inactive call.

CN(C(=O)COC(=O)CNS(=O)(=O)/C=C/c1ccccc1)C1CCS(=O)(=O)C1 (stereo not drawn)	none
O=C(/C=C/c1ccccc1)NNC(=O)c1cccc(Cl)c1	none
CCOC(=O)C1CCN(C(=O)c2sc3nc(-c4ccccc4)cn3c2C)CC1	none
O=C(/C=C\Nc1ccccn1)c1ccccc1	CYP2C19 inhib 79
O=C(O)COc1ccc(NC(=O)c2ccco2)cc1	CYP2C9 act 2.6
O=C(CCOc1ccccc1)Nc1ccc(S(=O)(=O)N2CCCC2)cc1	CYP2C9 inh 86, CYP2C19 inhib 50
Cc1cc(C)c(C)c(OCCCCn2cnc3ccccc3c2=O)c1	none
CC(=O)c1cc(F)c(N2CCN(C(=O)c3ccco3)CC2)cc1C	CYP2C19 inhib 60
CC(C)SC1=NC(C)(C)C=C(/C=C/c2ccc(Cl)cc2Cl)N1	CYP2C9 inh 62, CYP2C19 inhib 69
O=C(O)CSCc1cnn(-c2ccccc2)c1-n1cccc1	none (no result: CYP2C9 act, CYP2C19 activ, CYP2C9 inh, CYP2C19 inhib)
Cc1ccc(Cn2ccc(=O)c(OCc3ccccc3)c2C)cc1	none
CCN(CC)CCn1c(NCc2nc3ccccc3n2Cc2ccccc2)nc2ccccc21	CYP2C9 inh 85.7
Cc1nn(CCO)c(C)c1Oc1ccccc1O	none
O=C(Nc1ccccc1F)c1ccc(COc2ccc(Cl)cc2Cl)o1	none (no result: CYP2C9 act, CYP2C19 activ, CYP2C9 inh, CYP2C19 inhib)
Cc1ccc(NC(=O)CCC(=O)OCC(=O)c2ccc(Oc3ccc([N+](=O)[O-])cc3)cc2)c(C)c1	none
Clc1cccc(-c2nnc3sc(-c4ccc5c(c4)OCO5)nn23)c1	none (no result: PTK2B oligo ant)
O=C(NCc1ccco1)c1ccc(S(=O)(=O)c2cccc(S(=O)(=O)N3CCOCC3)c2)cc1	CYP2C19 inhib 51
CC(C)(O)C1=NOC(c2ccccc2)C1 (stereo not drawn)	none
O=C(CSc1ncnc2nc[nH]c12)N1CCOCC1	none
Cc1c(Br)cc(-c2nnco2)cc1Br	CYP2C9 act 2.9
CCc1nnc(NC(=O)CSc2nnc(-c3c[nH]c4ccccc34)n2CC)s1	CYP2C9 inh 56.8
O=C(c1cccs1)N(Cc1nc2sc3c(c2c(=O)[nH]1)CCCC3)C1CCCC1	CYP2C9 inh 70
CC1CCCCN1CCCNC(=O)c1ccc2c(=O)n(CCc3ccccc3)c(=O)[nH]c2c1 (stereo not drawn)	CYP2C9 inh 79, CYP2C19 inhib 87
CCN(CC)S(=O)(=O)c1cc(C(=O)Oc2cccc(-c3cnc4ccccc4n3)c2)ccc1Br	CYP2C19 inhib 64
O=c1[nH]c(CN2CCN(Cc3ccc4c(c3)OCO4)CC2)nc2sc3c(c12)CCC3	none (no result: PTK2B oligo ant)
CCOC(=O)C1CCN(C(=O)C2CCCCC2)CC1	none
CS(=O)(=O)N(CC(=O)N1CCCCCC1)Cc1ccc(Cl)cc1	CYP2C19 inhib 93
CC(=O)n1cc(-c2ccncc2)c2ccccc21	CYP2C9 inh 79, CYP2C19 inhib 80 (no result: PTK2B oligo ant)
c1ccc(-n2nnnc2Sc2n[nH]c(-c3ccncc3)n2)cc1	CYP2C9 inh 80
CCOc1ccc(-c2cc(NC(=O)Cn3ncc4c3-c3ccccc3OC4)on2)cc1OCC	CYP2C19 inhib 65 (no result: PTK2B oligo ant)
CC(C)Nc1nc(Oc2cccc(Cl)c2Cl)cc(C(F)(F)F)n1	CYP2C19 inhib 71.4
Cc1ccc(C(=O)NCc2ccco2)cc1Br	CYP2C19 inhib 70
CCOc1ccc(-n2cc(C(=O)Nc3cccc(C)n3)c3cc(OC)c(OC)cc3c2=O)cc1	none (no result: CYP2C9 act, CYP2C19 activ, CYP2C9 inh, CYP2C19 inhib)
COc1ccccc1C(=O)N1CCCC(c2nc(-c3cc(OC)c(OC)c(OC)c3)no2)C1 (stereo not drawn)	CYP2C19 inhib 59.2
Cc1ccc(C)c(N2CCN(c3nc4ccccc4c(=O)n3Cc3ccccc3)CC2)c1	none (no result: PTK2B oligo ant)
Cc1ccc2[nH]cc(CCNC(=O)c3cccnc3)c2c1	CYP2C9 inh 64.2, CYP2C19 inhib 87.8
Cc1ccccc1N=C1NC(=O)CC(c2ccccc2)S1 (stereo not drawn)	CYP2C19 inhib 62.8
O=C(CN(CC1CCCO1)C(=O)CNS(=O)(=O)c1ccc(Cl)cc1)NCC1CCCO1 (stereo not drawn)	none (no result: CYP2C9 act, CYP2C19 activ, CYP2C9 inh, CYP2C19 inhib)
COc1ccc(CCNC(=O)C2CCN(S(=O)(=O)c3cccc4nsnc34)CC2)cc1OC	none
CCc1cccc(NC(=O)CN(C)S(=O)(=O)c2cnc[nH]2)c1	CYP2C9 inh 94.6, CYP2C19 inhib 95.4
COC(=O)C(C(=O)NCC1CCCO1)C1CCCC1 (stereo not drawn)	none
O=C(NCCCCCCNC(=O)N1CCCCCC1)N1CCCCCC1	none
Cc1ccc(-n2nnc3c(=O)n(CC(=O)NCc4ccco4)cnc32)cc1	CYP2C9 act 2.1 (no result: PTK2B oligo ant)
Cn1c(C(=O)N(Cc2ccccc2)Cc2ccccn2)cc2sccc21	CYP2C9 inh 90.8, CYP2C19 inhib 87.8
COC(=O)c1ccc(Oc2c(C(F)(F)F)oc3c(CN4CCN(C)CC4)c(O)ccc3c2=O)cc1	none
Cc1ccccc1-c1cc(C(=O)Nc2sc(C(=O)OC(C)C)c(C)c2C#N)c2ccccc2n1	CYP2C9 inh 84.6, PTK2B oligo ant -3.9
N#CC1=C(N)Oc2n[nH]c(-c3ccccc3)c2C1c1cccc(OC(=O)N2CCOCC2)c1 (stereo not drawn)	CYP2C9 inh 56.8
CC(C)COc1ccc2[nH]c3c(c2c1)CCCC3=O	none
COc1ccc(OC)c(S(=O)(=O)N(C)CC(=O)Nc2ccccc2OC)c1	CYP2C19 inhib 77
Cc1ccccc1-n1nnnc1Sc1nnnn1-c1ccccc1	CYP2C19 inhib 88
O=C(OCCN=C1NS(=O)(=O)c2ccccc21)C1CC(=O)N(c2ccc3ccccc3c2)C1 (stereo not drawn)	none
O=C(CSc1nnc(Cc2ccccc2)n1Cc1ccco1)NC1CCCC1	none
COc1ccccc1-n1cnc2cc(NS(=O)(=O)c3ccc(Br)cc3)ccc21	CYP2C9 inh 99.4, PTK2B oligo ant -3.28, CYP2C19 inhib 98.4
Cc1ccc(-c2nnn(CC(=O)N3CCN(c4ccccc4)CC3)n2)o1	none
O=C(Nc1nnc(Cc2ccc(Cl)cc2)s1)c1ccco1	CYP2C9 inh 63.1
CN(C)c1ccc(/C=N/c2cc(-c3ccccc3)nn2-c2ccccc2)cc1	CYP2C9 inh 52
CCC(=O)Nc1cccc(-n2nnnc2SCC(=O)NCc2ccco2)c1	CYP2C9 act 2.3, CYP2C19 inhib 58
CCC1(O)c2ccccc2-c2ncccc21 (stereo not drawn)	none
CCOC(=O)COc1ccc(S(=O)(=O)N2CCN(c3ccccc3F)CC2)cc1	CYP2C9 inh 81.0, CYP2C19 inhib 68.0
COc1ccc(NC(=O)CCN2CCN(S(=O)(=O)c3ccc(Cl)cc3)CC2)cc1	CYP2C9 inh 75.1, CYP2C19 inhib 70.7
COC(=O)c1ccccc1NC(=O)CSCC(=O)Nc1ccc(F)cc1	CYP2C19 inhib 59
O=C(NCc1ccccn1)C1C2C=CC(C2)C1C(=O)Nc1ccc(F)cc1 (stereo not drawn)	none (no result: CYP2C9 act, CYP2C19 activ, CYP2C9 inh, CYP2C19 inhib)
O=C(NC1CCCCC1)C(c1cccs1)N(C(=O)Cc1c[nH]c2ccccc12)c1ccc(F)cc1 (stereo not drawn)	CYP2C19 inhib 68.3
COc1ccc(CN2CCNC(=O)C2CC(=O)O)c(OC)c1 (stereo not drawn)	none (no result: PTK2B oligo ant)
Cc1c(NC(=O)c2cc(=O)[nH]c3ccccc23)c(=O)n(-c2ccccc2)n1C	none
O=C(O)c1ccc2c(c1)C(=O)N(C(Cc1ccccc1)C(=O)O)C2=O (stereo not drawn)	none
Nn1c(SCc2nc3ccccc3[nH]2)nnc1-c1ccccc1	none
CCN(CC)CC#CCC(C)(c1ccccc1)c1ccccc1	CYP2C9 inh 71.6, CYP2C19 inhib 93.6
Cc1nnc2n(Cc3ccccc3)c(=O)c3c4c(sc3n12)COC(C)(C)C4	none
CC12CCC(c3nnc(SCC(=O)Nc4cccc5ccccc45)nc31)C2(C)C (stereo not drawn)	none
